High-throughput results: PubChem, Broad Institute
This is one part of a sample in which hits are shown more often than they occur.
Tg IFNy HTS: T. gondii growth inhibition under IFN-gamma; activity change, negative = inhibition, % (test concentration not listed); 69,000 compounds, 3.8% hits; Toxoplasma gondii growth in IFN-gamma-treated host cells; stronger effect = lower value; in the data active means activity change below about -70%, passing the limit was not always enough;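 further: host cells are HeLa cells infected with Toxoplasma gondii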
Each line names hits and unclear results; the compound was inactive in the other large screens; ! = repeats disagree.

CC(C)Sc1ccccc1C(=O)NCc1ccccn1	none
CC1Cc2ccccc2N1S(=O)(=O)c1cc2c3c(c1)CCC(=O)N3CCC2 (configuration not stated)	none
COc1ccc(-c2nc3c(s2)CN(C(=O)Nc2cc(C)cc(C)c2)CC3)cc1	none
CCc1nccn1CCC(=O)N1CCC(c2cc(-c3cncnc3)cc(C)n2)CC1	none
CC(C)(N)C(=O)N1CCCC(c2cc(Nc3cccc(F)c3)nc(-c3cccnc3)n2)C1 (configuration not stated)	Tg IFNy HTS -82
CCCn1cnc(NC(=O)NCCC2CCCCCC2)n1	none
O=C(NCC1CC1)[C@@H]1[C@@H](CO)[C@@H]2Cn3c(ccc(C4=CCCC4)c3=O)[C@@H]2N1C(=O)C1CC1	none
O=S(=O)(NCCc1csc(-c2ccc(Cl)cc2)n1)c1ccc2c(c1)CCCC2	none
CCOC(=O)C(NC(C)=O)(N1CCCCC1)C(F)(F)F (configuration not stated)	none
CCn1c(C)nc2cc(NC(=O)c3cnc(N4CCOCC4)nc3)ccc21	none
CN(C1CCCN(c2ncccn2)CC1)S(C)(=O)=O (configuration not stated)	none
COc1cc2ncnc(Sc3ccc(Cl)cc3)c2cc1OC	none
CC1CCN(C(=O)c2ncn3c2CN(CC2CC2)S(=O)(=O)c2ccccc2-3)CC1	none
COc1ccc(-c2ccc3c(c2)[C@@H]2[C@@H](CCN2C(=O)Nc2ccccc2OC)[C@@H](CO)N3C)cc1	Tg IFNy HTS -72
CCOC(=O)c1nc(Nc2cccc(C)c2)c2ccccc2n1	none
CN(C)CCNC(=O)c1cc(-c2cnc(-c3cccc(F)c3)nc2)cn1C	Tg IFNy HTS -95
CCn1c(=O)c(C(=O)Nc2cccc(C)n2)c(O)c2ccccc21	none
Cc1ccc(NC(=O)N2CCc3nc(CNC(=O)C4CCC4)n(C)c3C2)cc1	none
Cc1ccsc1/C=N\NC(=O)c1ccc2c(c1)OCO2	none
CN1CCN(C(=O)C[C@@H]2CC[C@@H]3[C@H](COC[C@@H](O)CN3Cc3cccc(-c4ccncc4)c3)O2)CC1	none
COc1cccc(-c2nc3c(s2)CN(C(=O)Nc2ccc(Cl)cc2)CC3)c1	Tg IFNy HTS -92
C[C@@H]1CN([C@@H](C)CO)C(=O)c2cc(NC(=O)Nc3ccc4c(c3)OCO4)ccc2O[C@@H](C)CCCCO[C@@H]1CN(C)S(=O)(=O)c1ccccc1	none
CC(=O)N(c1ccc(NS(=O)(=O)c2cccs2)cn1)S(=O)(=O)c1cccs1	Tg IFNy HTS -102
COc1ccc(NC(=O)c2nnn(Cc3nc(-c4cccc(OC)c4OC)oc3C)c2C)cc1Cl	none
COc1cccc(-c2nc(Cn3nnc(C(=O)Nc4cc(C)cc(C)c4)c3C)c(C)o2)c1OC	Tg IFNy HTS -105
CCc1cc(C(F)(F)F)c2c(C3CCN(C(=O)c4cc(C(C)C)[nH]n4)CC3)noc2n1	Tg IFNy HTS -76.4
O=C(Nc1cccc(Cl)c1)c1ccccn1	none
O=c1oc(-c2ccccc2Cl)nc2sc3c(c12)CCCCC3	none
CNC(=O)c1ccc(-c2nc(CN3CCN(c4ccccc4)CC3)c(C)o2)cc1	none
CCCN1C(=O)CCc2cc(NC(=O)CCOC)ccc21	none
CCOc1ccccc1-c1nc(CSc2nc3c(=O)[nH]c(C)nc3n2C)c(C)o1	none
OCc1ccc(-c2nccn2CCc2ccccc2Cl)o1	none
CCO[C@H]1CC[C@@H]2[C@@H]1OCCN2C(=O)c1cn2cc(Cl)ccc2n1	none
CCOc1ccc(-c2nc3c(s2)CN(S(=O)(=O)c2ccc(F)cc2F)CC3)cc1	none
OCC1CCCCN1CCn1cnnc1 (configuration not stated)	none
COc1ccccc1-c1cc(C(=O)Nc2cccc(CCc3ccncc3)c2)[nH]n1	Tg IFNy HTS -92
Cc1ccc(NC(=O)c2nnn(Cc3nc(-c4ccc(OC(C)C)cc4)oc3C)c2C)c(C)c1	Tg IFNy HTS -98
C=CCOCC12CCCOC1CCN(C(=O)c1ccc3c(c1)OCO3)C2 (configuration not stated)	none
Cc1ccc(CNC(=O)c2ccc(-c3nc(CN4CCc5ccccc54)c(C)o3)cc2)o1	none
Cn1cc(CN2CCC3(CC2)CN(S(C)(=O)=O)c2ccccc23)cn1	none
COc1ccc(C(=O)N2CCC(c3nc(C(=O)N4CCCC4)c(C)o3)CC2)cc1OC	none
Nc1nc2c(ncn2[C@@H]2O[C@@H](CO)[C@@H](O)[C@H]2O)c(=O)[nH]1	none
Fc1ccc(N2CCC3(CC2)CC(c2cccnc2)CO3)cc1 (configuration not stated)	Tg IFNy HTS -82
C[C@H]1CCCCO[C@H](CN(C)S(=O)(=O)c2ccccc2)[C@@H](C)CN([C@@H](C)CO)C(=O)c2cc(NC(=O)Nc3ccc4c(c3)OCO4)ccc2O1	Tg IFNy HTS -90.9
CCOC(=O)c1nc(Nc2ccc(F)cc2F)c2ccccc2n1	none
Cc1cccc2ncc(C(=O)N3CC(c4cccnc4)C3)c(=O)n12	none
CCOC(=O)c1nc(NCc2ccc(C)cc2)c2ccccc2n1	none
COCC1(C(=O)NC(c2ccncc2)c2ccc(C)cc2)CCC1 (configuration not stated)	none
COc1cccc(-c2ccc3c(c2)[C@H]2[C@H](CCN2C(=O)c2ccccc2F)[C@@H](CO)N3C)c1	none
O=C(O)C1C2C=CC(C2)C1C(=O)N(Cc1ccccc1)Cc1ccccc1 (configuration not stated)	none
COc1cc(C(=O)Oc2ccc3c(c2)C(C)CC(C)(C)N3)cc(OC)c1OC (configuration not stated)	none
CCc1cnc(N2CCC3(CC2)OC(C(=O)NCC(C)C)Cn2ccnc23)nc1 (configuration not stated)	Tg IFNy HTS -103
O=C(COC(=O)c1cc2ccccc2oc1=O)c1ccc(Cl)cc1Cl	none
COc1ccc(C(NC(=O)c2[nH]nc(-c3ccccc3)c2C)c2ccncc2)cc1 (configuration not stated)	none
O=S(=O)(Cc1noc(-c2ccsc2)n1)c1ccccn1	none
Cc1nnc(N2CCCC3(CN(C(=O)NC(C)C)CCO3)C2)o1 (configuration not stated)	none
CN1c2cc(Cl)ccc2C(=O)NC12CCN(C(=O)NCCc1ccccc1)CC2	none
Cc1ccc(-c2nnc(-c3nc(NCc4ccc(N(C)C)cc4)c4ccccc4n3)o2)cc1	none
CCc1c(C)nc2cc(-c3cc(C)on3)nn2c1N1CCN(Cc2ccccn2)CC1	Tg IFNy HTS -85.2
COC(=O)c1c(NCCc2c[nH]c3ccccc23)c2cc(F)ccc2[nH]c1=O	Tg IFNy HTS -99
COc1ccc(-c2ccc(NC(=O)c3cccnc3)c(C)c2)c(OC)c1OC	none
O=C(O)CSc1nc2cc(Cl)ccc2s1	Tg IFNy HTS -107
Cc1nc(NC(=S)NC(=O)c2ccccc2)sc1C(C)(C)C	none
CO[C@@H]1CN(C)C(=O)c2ccc(NS(=O)(=O)CC(F)(F)F)cc2OC[C@@H](C)N(C(=O)NC(C)C)C[C@H]1C	none
C=CC(=O)Nc1cc2c(Nc3ccc(F)c(Cl)c3)ncnc2cc1C#CC(C)(C)N1CCN(C)CC1	Tg IFNy HTS -71.8
CC(=O)NC(Nc1ccc(F)cc1)(C(F)(F)F)C(F)(F)F	none
Cc1ccc(NC(=O)C(=O)NCCc2sc(-c3ccc(F)cc3)nc2C)c(C)c1	none
COc1cc(-c2nc(CN(C)Cc3cccc(-n4cccn4)c3)c(C)o2)ccc1F	none
CSc1sc(-c2ccno2)c(-c2ccco2)c1C#N	none
O=C(Cn1ncc2c(N3CCN(c4ccccc4)CC3)ncnc21)Nc1ccc(Cl)cc1F	none
COc1ccc(OC)c(NC(=O)N2CCc3nc(-c4ccccc4)sc3C2)c1	none
CC(=O)NC1(c2ccc(F)cc2)CCN(CC(O)c2ccc3c(c2)OCCCO3)CC1 (configuration not stated)	none
C[C@H](Cn1nnc2ccccc21)NC(=O)c1cc(C(C)(C)C)nn1C	none
CC(C)CN1C(=O)CCc2cc(NS(=O)(=O)c3ccc(F)cc3F)ccc21	none
COCCN1C(=O)CCc2cc(NS(=O)(=O)c3ccc(F)cc3)ccc21	none
